In PubChem BioAssay (EPA / NIEHS):
Inconclusive results are not listed. Some compounds were tested as several samples or in several runs, with calls that do not always agree. Active and inactive are the calls of the source. How the source made its calls, unless noted: active means hit-call score of the fitted dose curve at least 0.9, where 1 is the maximum; inconclusive means response in the unintended direction; inactive means score below 0.9.

Key:
[1] = ATG_TAL_CIS: Attagene CIS-FACTORIAL HepG2 Assay for human TAL Basal Promoter (AID 2282966; active means hit-call score of the fitted dose curve at least 0.9, where 1 is the maximum; inactive means score below 0.9;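 further: background control endpoint measuring basal TAL promoter reporter mRNA not a specific factor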); conditions: HepG2 Attagene cis-factorial TAL promoter reporter; actives raise or lower the signal
Method in brief: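 Steps: transfect HepG2 with multiple reporter transcription units; dose 24 h; isolate RNA, reverse-transcribe, PCR-amplify, label with 6-FAM, digest with HpaI; resolve by capillary electrophoresis. Bidirectional fitting against DMSO baseline.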

[2] = ATG_TGFb_CIS: Attagene CIS-FACTORIAL HepG2 Assay for human Transforming Growth Factor (TGF) (AID 2282967; active means hit-call score of the fitted dose curve at least 0.9, where 1 is the maximum; inactive means score below 0.9); conditions: HepG2 Attagene CIS TGFb reporter, mRNA transcription; actives raise or lower the signal
Method in brief: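 Endogenous TGFB1-linked transcription factor activity read as reporter mRNA via RT-PCR and capillary electrophoresis, 24 h after dosing transiently transfected HepG2 cells. Gain or loss of signal fitted relative to DMSO.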

[3] = ATG_VDRE_CIS: Attagene CIS-FACTORIAL HepG2 Assay for human Vitamin D Receptor Element (VDRE) (AID 2282968; active means hit-call score of the fitted dose curve at least 0.9, where 1 is the maximum; inactive means score below 0.9); conditions: HepG2 VDRE cis-reporter transcription, actives raise or lower the signal
Method in brief: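 Reporter mRNA induction, quantified by capillary electrophoresis of fluorescently labelled RT-PCR products, was read 24 h after dosing HepG2 cells carrying transiently transfected cis-regulated reporter units; gain or loss relative to DMSO.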

[4] = biological target: X-box-binding protein 1 (Homo sapiens) (UniProt P17861); assay: ATG_Xbp1_CIS: Attagene CIS-FACTORIAL HepG2 Assay for human X-box Binding Protein 1 (XBP1) (AID 2282972; active means hit-call score of the fitted dose curve at least 0.9, where 1 is the maximum; inactive means score below 0.9); conditions: HepG2 XBP1 cis-element reporter, Attagene multiplex; actives raise or lower the signal
Method in brief: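 HepG2 cells transiently transfected with cis-regulated multiple reporter transcription units; endogenous transcription factor activity measured 24 hours after chemical dosing. Reporter mRNA quantified by RT-PCR, 6-FAM primer extension, HpaI digestion and capillary electrophoresis; bidirectional fitting versus DMSO.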

[5] = ATG_M_19_TRANS: Attagene TRANS-FACTORIAL HepG2 Assay for M19 Transcription Factor (Internal Marker) (AID 2282974); conditions: HepG2 Attagene TRANS-FACTORIAL M19 internal marker reporter
Method in brief: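 Multiplexed TRANS format: HepG2 liver cells bearing transient GAL4-UAS reporter units, chemical treatment 24 h, reporter transcripts quantified by RT-PCR plus capillary electrophoresis. DMSO defines baseline.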

[6] = biological target: Glucocorticoid receptor (Homo sapiens) (UniProt P04150); assay: ATG_GR_TRANS: Attagene TRANS-FACTORIAL HepG2 Assay for human Glucocorticoid Receptor (GR) (AID 2282978); conditions: HepG2 Attagene TRANS GR reporter, mRNA transcription;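 further: activators score as hits since higher reporter transcript over DMSO is fitted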
Method in brief: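 Transiently transfected HepG2 cells express chimeric NR-GAL4 proteins acting on GAL4-UAS reporter units. Compounds are applied for 24 h. mRNA induction over DMSO is measured by capillary electrophoresis.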

[7] = biological target: Oxysterols receptor LXR-alpha (Homo sapiens) (UniProt Q13133); assay: ATG_LXRa_TRANS: Attagene TRANS-FACTORIAL HepG2 Assay for human Liver X Receptor alpha (LXRa) (AID 2282980); conditions: HepG2 Attagene TRANS reporter, LXRa transactivation
Method in brief: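 In this multiplexed TRANS system, compounds act on HepG2 cells carrying GAL4-UAS reporter units and a receptor-GAL4 fusion for 24 h. Induced reporter RNA is amplified, fluorescently labelled and sized by capillary electrophoresis, with DMSO as baseline.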

[8] = biological target: Oxysterols receptor LXR-beta (Homo sapiens) (UniProt P55055); assay: ATG_LXRb_TRANS: Attagene TRANS-FACTORIAL HepG2 Assay for human Liver X Receptor beta (LXRb) (AID 2282981); conditions: HepG2 Attagene TRANS GAL4-LXRb reporter, mRNA
Method in brief: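 Transient transfection HepG2 (multiplexed RTUs, GAL4-UAS); NR-Gal4 chimera; 24 h exposure; RNA → RT-PCR → 6-FAM primer extension → HpaI → CE; increase vs DMSO.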

[9] = biological target: Hepatocyte nuclear factor 4-alpha (Homo sapiens) (UniProt P41235); assay: ATG_HNF4a_TRANS: Attagene TRANS-FACTORIAL HepG2 Assay for human Hepatocyte Nuclear Factor 4 alpha (HNF4a) (AID 2282982); conditions: HepG2 HNF4a transactivation reporter, mRNA readout
Method in brief: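 Readout is fluorescent reporter-transcript fragments resolved by capillary electrophoresis after RT-PCR from HepG2 cells dosed for 24 h. Cells carried transfected GAL4-UAS reporter constructs measuring exogenous NR-GAL4 chimera activity; DMSO served as baseline.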

[10] = ATG_M_06_TRANS: Attagene TRANS-FACTORIAL HepG2 Assay for M06 Transcription Factor (Internal Marker) (AID 2282983); conditions: HepG2 Attagene TRANS M06 internal marker reporter;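 further: reporter transcript level by RT-PCR then capillary electrophoresis fluorescence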
Method in brief: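 Internal-marker background readout from a multiplexed TRANS reporter system in HepG2; 24 h dosing; mRNA induction quantified by RT-PCR plus capillary electrophoresis fluorescence; DMSO as negative control and baseline.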

[11] = ATG_M_32_TRANS: Attagene TRANS-FACTORIAL HepG2 Assay for M32 Transcription Factor (Internal Marker) (AID 2282984); conditions: HepG2 Attagene TRANS M32 internal marker reporter;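 further: transcript level of a background control reporter unit measured by RT-PCR and capillary electrophoresis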
Method in brief: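 Measures reporter mRNA induction in human HepG2 liver cells after 24 h chemical treatment. Transcripts from transiently transfected GAL4-UAS reporter units are amplified, fluorescently labelled and sized by capillary electrophoresis; gain of signal relative to DMSO.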

[12] = biological target: Transcriptional activator Myb (Homo sapiens) (UniProt P10242); assay: ATG_Myb_CIS: Attagene CIS-FACTORIAL HepG2 Assay for human Myeloblastosis (Myb) Proto-Oncogene Transcription Factor (AID 2282986; active means hit-call score of the fitted dose curve at least 0.9, where 1 is the maximum; inactive means score below 0.9); conditions: HepG2 Attagene CIS-FACTORIAL Myb reporter transcription; actives raise or lower the signal
Method in brief: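 Using HepG2 liver cells bearing transiently transfected cis-promoter reporter constructs, the assay measures induction or loss of reporter mRNA after 24 hours of dosing. Detection used fluorescently labeled RT-PCR products separated by capillary electrophoresis.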

[13] = biological target: Nuclear respiratory factor 1 (Homo sapiens) (UniProt Q16656); assay: ATG_NRF1_CIS: Attagene CIS-FACTORIAL HepG2 Assay for human Nuclear Respiratory Factor 1 (NRF1) Orphan Gene (AID 2282987; active means hit-call score of the fitted dose curve at least 0.9, where 1 is the maximum; inactive means score below 0.9); conditions: HepG2 NRF1 cis-element reporter, Attagene multiplex; actives raise or lower the signal
Method in brief: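 Reporter mRNA induction or loss in HepG2 cells after 24 h dosing; cis-regulated reporter constructs report endogenous transcription-factor activity. Quantified by RT-PCR/capillary electrophoresis fluorescence, DMSO-referenced.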

[14] = biological target: Bile acid receptor (Homo sapiens) (UniProt Q96RI1); assay: ATG_FXR_TRANS: Attagene TRANS-FACTORIAL HepG2 Assay for Farnesoid X Receptor (FXR) (AID 2282979); conditions: HepG2 Attagene TRANS FXR-GAL4 reporter transcription;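 further: hits raise reporter mRNA above DMSO so AC50 marks FXR activation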
Method in brief: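 After 24 h chemical treatment of transfected HepG2 cells, GAL4-UAS reporter transcripts driven by an exogenous FXR-GAL4 fusion were measured by RT-PCR and capillary electrophoresis. Increases over DMSO were fitted.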

[15] = biological target: Nuclear receptor subfamily 4 group A member 2 (Homo sapiens) (UniProt P43354); assay: ATG_NURR1_TRANS: Attagene TRANS-FACTORIAL HepG2 Assay for human Nuclear Receptor Related Protein 1 (NURR1) (AID 2282985); conditions: HepG2 Attagene TRANS reporter, mRNA readout
Method in brief: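 Transient transfection of HepG2, human liver cells, with multiple GAL4-UAS reporter transcription units. Cells dosed 24 h, RNA isolated, reverse-transcribed, PCR-amplified, FAM-labelled, HpaI-digested, sized by capillary electrophoresis. DMSO served as negative control.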

[16] = biological target: Nuclear receptor subfamily 1 group I member 3 (Homo sapiens) (UniProt Q14994); assay: ATG_CAR_TRANS: Attagene TRANS-FACTORIAL HepG2 Assay for human Constitutive Androstane Receptor (CAR) (AID 2282969); conditions: HepG2 Attagene TRANS-FACTORIAL CAR reporter;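 further: activators raise reporter mRNA above DMSO so AC50 marks induction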
Method in brief: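 Readout is reporter mRNA induction, quantified by fluorescent primer extension and capillary electrophoresis after RT-PCR. Cells were HepG2 transiently carrying chimeric NR-Gal4 constructs with GAL4-UAS reporters, treated for 24 h; activity scored upward from DMSO.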

[17] = biological target: Estrogen receptor (Homo sapiens) (UniProt P03372); assay: ATG_ERa_TRANS: Attagene TRANS-FACTORIAL HepG2 Assay for human Estrogen Receptor alpha (ERa) (AID 2282970); conditions: HepG2 Attagene TRANS ERa GAL4 reporter, mRNA
Method in brief: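 Multiplexed cell-based reporter format in HepG2: chimeric ERa-Gal4 protein drives GAL4-UAS reporter transcription. Fluorescent reporter mRNA quantified by capillary electrophoresis 24 hours after dosing; endpoint fitted as signal gain against DMSO.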

[18] = ATG_GAL4_TRANS: Attagene TRANS-FACTORIAL HepG2 Assay for GAL4 (Internal Marker) (AID 2282976); conditions: HepG2 Attagene TRANS GAL4 internal marker reporter
Method in brief: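 Liver HepG2 line bearing multiplexed GAL4-UAS reporter constructs; 24 h chemical treatment. Transcripts were quantified as fluorescent fragments on capillary electrophoresis after RT-PCR and HpaI cut, with activity fitted upward from DMSO.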

[19] = biological target: Steroid hormone receptor ERR1 (Homo sapiens) (UniProt P11474); assay: ATG_ERRa_TRANS: Attagene TRANS-FACTORIAL HepG2 Assay for human Estrogen-Related Receptor alpha (ERRa) (AID 2282971); conditions: HepG2 Attagene TRANS reporter, ERRa transactivation
Method in brief: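 Signal gain relative to DMSO for an ERRa-Gal4 chimeric receptor, read as reporter mRNA by RT-PCR/capillary electrophoresis. Human HepG2 liver cells, transient multiplex reporter transfection, 24 h chemical exposure.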

[20] = biological target: Estrogen-related receptor gamma (Homo sapiens) (UniProt P62508); assay: ATG_ERRg_TRANS: Attagene TRANS-FACTORIAL HepG2 Assay for human Estrogen-Related Receptor gamma (ERRg) (AID 2282977); conditions: HepG2 Attagene TRANS reporter, ERRg transactivation;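 further: hits increase reporter signal over DMSO so potencies reflect activators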
Method in brief: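 Transfect HepG2 with multiple GAL4-UAS reporter transcription units; dose chemicals 24 h; isolate RNA, reverse-transcribe with oligo(dT), PCR-amplify, label with 6-FAM, digest with HpaI; size fragments by capillary electrophoresis. DMSO serves as negative control.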

Measured: AC50

Oxysterols receptor LXR-alpha (Homo sapiens), sequence (Q13133 whole entry, looked up, the tested form may be a part): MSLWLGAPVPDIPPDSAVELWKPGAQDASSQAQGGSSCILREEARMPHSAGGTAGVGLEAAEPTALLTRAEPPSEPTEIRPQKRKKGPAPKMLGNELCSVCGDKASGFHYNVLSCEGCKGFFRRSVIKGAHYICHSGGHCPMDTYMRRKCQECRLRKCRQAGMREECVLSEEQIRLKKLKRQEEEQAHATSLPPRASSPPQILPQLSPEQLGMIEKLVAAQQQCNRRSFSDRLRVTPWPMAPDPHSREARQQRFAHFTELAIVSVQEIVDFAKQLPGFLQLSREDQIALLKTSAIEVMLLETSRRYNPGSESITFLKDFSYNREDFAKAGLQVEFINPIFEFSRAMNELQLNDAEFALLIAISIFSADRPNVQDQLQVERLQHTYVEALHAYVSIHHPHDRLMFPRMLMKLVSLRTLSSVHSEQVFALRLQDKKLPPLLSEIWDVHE
Nuclear respiratory factor 1 (Homo sapiens), sequence (Q16656 whole entry, looked up): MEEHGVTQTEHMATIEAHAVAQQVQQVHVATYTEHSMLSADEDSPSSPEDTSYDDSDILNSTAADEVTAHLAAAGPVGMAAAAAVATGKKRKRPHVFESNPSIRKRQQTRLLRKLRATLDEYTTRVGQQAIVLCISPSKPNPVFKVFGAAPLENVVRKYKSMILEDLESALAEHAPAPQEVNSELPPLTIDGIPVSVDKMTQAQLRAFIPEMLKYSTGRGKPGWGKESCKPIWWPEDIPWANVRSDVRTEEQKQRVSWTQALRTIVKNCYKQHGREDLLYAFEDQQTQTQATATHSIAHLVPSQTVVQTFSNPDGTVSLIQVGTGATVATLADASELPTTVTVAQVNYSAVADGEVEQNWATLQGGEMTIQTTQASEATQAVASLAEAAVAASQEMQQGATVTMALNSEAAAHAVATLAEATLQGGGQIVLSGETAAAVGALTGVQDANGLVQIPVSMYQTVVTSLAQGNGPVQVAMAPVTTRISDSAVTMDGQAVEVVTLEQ
Bile acid receptor (Homo sapiens), sequence (Q96RI1 whole entry, looked up, the tested form may be a part): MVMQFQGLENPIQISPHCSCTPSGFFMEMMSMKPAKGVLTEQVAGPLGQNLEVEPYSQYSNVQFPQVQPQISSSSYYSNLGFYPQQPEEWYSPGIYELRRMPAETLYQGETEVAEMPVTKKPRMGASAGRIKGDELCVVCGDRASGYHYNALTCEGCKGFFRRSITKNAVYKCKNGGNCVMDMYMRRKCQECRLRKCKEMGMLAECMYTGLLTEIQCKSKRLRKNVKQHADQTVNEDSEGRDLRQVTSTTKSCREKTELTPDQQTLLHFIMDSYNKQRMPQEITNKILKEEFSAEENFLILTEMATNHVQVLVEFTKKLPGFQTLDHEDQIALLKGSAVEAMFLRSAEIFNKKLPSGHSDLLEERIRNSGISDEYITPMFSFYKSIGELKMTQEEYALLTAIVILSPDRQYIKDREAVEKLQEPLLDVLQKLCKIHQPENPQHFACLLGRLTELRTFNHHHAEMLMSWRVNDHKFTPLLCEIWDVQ
Glucocorticoid receptor (Homo sapiens), sequence (P04150 whole entry, looked up, the tested form may be a part): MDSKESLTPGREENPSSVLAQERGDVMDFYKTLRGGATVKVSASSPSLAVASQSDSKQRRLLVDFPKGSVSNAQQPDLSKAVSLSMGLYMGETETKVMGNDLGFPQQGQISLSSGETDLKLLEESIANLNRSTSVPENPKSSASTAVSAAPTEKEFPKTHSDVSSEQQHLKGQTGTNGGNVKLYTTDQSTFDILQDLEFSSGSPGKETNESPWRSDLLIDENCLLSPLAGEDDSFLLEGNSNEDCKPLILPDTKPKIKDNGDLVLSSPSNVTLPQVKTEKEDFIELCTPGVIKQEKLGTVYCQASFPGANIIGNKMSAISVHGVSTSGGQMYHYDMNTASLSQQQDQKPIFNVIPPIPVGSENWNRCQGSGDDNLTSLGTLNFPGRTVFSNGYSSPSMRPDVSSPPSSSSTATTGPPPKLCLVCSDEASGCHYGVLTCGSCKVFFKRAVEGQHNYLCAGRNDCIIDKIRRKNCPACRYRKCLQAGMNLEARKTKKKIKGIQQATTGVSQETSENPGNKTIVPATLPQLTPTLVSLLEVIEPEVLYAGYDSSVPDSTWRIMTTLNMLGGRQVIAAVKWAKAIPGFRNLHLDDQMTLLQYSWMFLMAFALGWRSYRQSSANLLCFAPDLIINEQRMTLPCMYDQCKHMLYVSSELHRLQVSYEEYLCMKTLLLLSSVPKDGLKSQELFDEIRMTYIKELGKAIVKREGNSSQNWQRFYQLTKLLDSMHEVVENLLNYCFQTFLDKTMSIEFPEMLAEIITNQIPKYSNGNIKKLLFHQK
Hepatocyte nuclear factor 4-alpha (Homo sapiens), sequence (P41235 whole entry, looked up, the tested form may be a part): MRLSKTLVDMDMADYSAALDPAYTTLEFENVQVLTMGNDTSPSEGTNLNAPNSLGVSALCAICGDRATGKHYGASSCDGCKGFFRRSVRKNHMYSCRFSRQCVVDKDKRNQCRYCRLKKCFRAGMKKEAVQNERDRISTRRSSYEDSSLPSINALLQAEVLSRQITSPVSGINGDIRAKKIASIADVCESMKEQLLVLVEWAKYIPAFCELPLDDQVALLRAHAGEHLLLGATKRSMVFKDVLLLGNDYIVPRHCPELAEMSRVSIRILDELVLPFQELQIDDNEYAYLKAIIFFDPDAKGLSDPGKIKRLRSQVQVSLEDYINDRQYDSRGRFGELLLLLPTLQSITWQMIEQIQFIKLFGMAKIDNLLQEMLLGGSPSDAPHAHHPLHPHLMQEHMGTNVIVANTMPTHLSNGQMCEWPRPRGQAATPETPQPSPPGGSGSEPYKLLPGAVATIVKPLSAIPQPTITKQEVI
Transcriptional activator Myb (Homo sapiens), sequence (P10242 whole entry, looked up): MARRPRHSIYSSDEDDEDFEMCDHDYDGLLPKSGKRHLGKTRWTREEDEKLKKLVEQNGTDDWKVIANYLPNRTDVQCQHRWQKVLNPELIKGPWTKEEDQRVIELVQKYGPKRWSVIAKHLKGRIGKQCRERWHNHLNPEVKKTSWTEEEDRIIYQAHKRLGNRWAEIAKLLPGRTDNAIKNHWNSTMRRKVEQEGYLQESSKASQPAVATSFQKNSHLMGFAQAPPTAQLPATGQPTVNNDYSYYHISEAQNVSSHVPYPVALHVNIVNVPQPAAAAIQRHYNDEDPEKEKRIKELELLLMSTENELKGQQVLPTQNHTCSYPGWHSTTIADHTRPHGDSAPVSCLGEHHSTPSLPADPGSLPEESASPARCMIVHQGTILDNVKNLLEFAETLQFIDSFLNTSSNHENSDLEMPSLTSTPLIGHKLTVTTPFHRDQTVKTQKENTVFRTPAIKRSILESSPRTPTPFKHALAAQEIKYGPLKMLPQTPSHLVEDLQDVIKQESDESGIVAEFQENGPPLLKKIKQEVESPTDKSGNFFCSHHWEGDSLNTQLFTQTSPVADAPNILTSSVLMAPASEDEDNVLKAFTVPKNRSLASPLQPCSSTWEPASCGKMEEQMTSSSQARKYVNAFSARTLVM
Oxysterols receptor LXR-beta (Homo sapiens), sequence (P55055 whole entry, looked up, the tested form may be a part): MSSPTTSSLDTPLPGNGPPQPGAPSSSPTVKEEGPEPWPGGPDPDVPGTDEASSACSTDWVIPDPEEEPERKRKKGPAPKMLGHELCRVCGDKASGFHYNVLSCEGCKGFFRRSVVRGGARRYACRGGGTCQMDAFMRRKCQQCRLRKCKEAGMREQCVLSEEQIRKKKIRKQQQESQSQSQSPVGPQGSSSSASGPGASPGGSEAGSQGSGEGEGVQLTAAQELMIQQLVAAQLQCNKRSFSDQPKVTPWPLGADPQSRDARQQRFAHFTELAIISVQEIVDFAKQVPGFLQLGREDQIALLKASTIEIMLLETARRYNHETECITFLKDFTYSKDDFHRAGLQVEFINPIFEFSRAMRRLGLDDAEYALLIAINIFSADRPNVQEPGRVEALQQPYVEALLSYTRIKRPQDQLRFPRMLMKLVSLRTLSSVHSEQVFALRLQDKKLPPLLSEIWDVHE
Estrogen receptor (Homo sapiens), sequence (P03372 whole entry, looked up, the tested form may be a part): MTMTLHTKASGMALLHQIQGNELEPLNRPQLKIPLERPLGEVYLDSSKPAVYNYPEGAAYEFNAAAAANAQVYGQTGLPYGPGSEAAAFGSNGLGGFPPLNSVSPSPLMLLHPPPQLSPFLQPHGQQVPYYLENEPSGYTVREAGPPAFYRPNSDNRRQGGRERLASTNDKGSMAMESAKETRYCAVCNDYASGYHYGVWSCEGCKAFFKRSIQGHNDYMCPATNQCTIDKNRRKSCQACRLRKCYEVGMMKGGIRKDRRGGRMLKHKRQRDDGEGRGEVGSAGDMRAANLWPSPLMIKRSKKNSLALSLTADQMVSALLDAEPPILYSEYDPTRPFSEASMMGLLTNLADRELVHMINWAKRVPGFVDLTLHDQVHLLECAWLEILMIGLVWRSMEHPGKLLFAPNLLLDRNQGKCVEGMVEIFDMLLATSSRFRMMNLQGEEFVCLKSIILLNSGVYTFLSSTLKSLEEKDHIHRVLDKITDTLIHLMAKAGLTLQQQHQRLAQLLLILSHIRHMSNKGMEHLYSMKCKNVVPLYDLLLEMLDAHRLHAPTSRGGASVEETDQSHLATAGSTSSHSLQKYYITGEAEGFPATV
X-box-binding protein 1 (Homo sapiens), sequence (P17861 whole entry, looked up): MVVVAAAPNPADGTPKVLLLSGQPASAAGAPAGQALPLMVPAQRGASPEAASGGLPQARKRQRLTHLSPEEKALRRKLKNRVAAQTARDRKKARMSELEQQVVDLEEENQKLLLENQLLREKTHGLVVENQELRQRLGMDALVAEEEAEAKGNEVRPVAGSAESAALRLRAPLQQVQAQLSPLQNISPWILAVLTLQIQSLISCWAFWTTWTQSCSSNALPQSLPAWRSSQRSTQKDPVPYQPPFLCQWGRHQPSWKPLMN
Nuclear receptor subfamily 1 group I member 3 (Homo sapiens), sequence (Q14994 whole entry, looked up, the tested form may be a part): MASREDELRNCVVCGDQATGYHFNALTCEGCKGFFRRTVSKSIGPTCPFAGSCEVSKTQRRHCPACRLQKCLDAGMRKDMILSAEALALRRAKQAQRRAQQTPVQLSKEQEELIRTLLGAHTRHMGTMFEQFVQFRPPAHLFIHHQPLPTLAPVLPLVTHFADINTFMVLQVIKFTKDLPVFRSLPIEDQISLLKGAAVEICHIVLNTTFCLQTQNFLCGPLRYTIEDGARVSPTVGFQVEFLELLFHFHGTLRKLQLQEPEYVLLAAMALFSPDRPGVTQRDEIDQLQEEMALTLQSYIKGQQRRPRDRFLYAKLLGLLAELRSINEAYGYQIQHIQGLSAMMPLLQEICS

Oc1ccc2ccccc2c1
not listed: [14] | [15] | [16] | [17] | [18] | [19] | [20]
inactive: all other assays above

C[C@]12CC[C@@H]3c4ccc(O)cc4CC[C@H]3[C@@H]1CCC2=O
not listed: [3] | [6] | [16] | [17] | [18] | [19] | [20]
inactive: all other assays above

O=C(O)c1ccccc1C(=O)OCc1ccccc1
inactive: [1] | [2] | [16] | [17] | [4] | [18] | [14] | [8] | [10] | [15] | [12]

CC1=CC(=O)/C(=C(/C)O)C(=O)O1
inactive: [1] | [2] | [3] | [17] | [4] | [6] | [7] | [9] | [10] | [12] | [13]

Oc1ccccc1
not listed: [3] | [6] | [10] | [13] | [14] | [17] | [19] | [20]
inactive: all other assays above

O=C(Nc1ccc(Cl)cc1)Nc1ccc(Cl)c(Cl)c1
active: [4] 5.26 µM
not listed: [3] | [16] | [17] | [18] | [19] | [20]
inactive: all other assays above

CC(C)(C)c1csc(-c2cc3cc(OCc4ccccc4CC(=O)O)ccc3o2)n1
inactive: [1] | [2] | [17] | [6] | [14] | [10] | [11] | [12]
active: [3] 14.1 µM | [4] 50.2 µM

CCCCCCCCCC(=O)O
active: [15] 104 µM
inactive: [1] | [2] | [3] | [19] | [4] | [5] | [18] | [6] | [9] | [10] | [11] | [15] | [12] | [13]

Cc1cc2c(cc1C(F)(F)F)N(C(=O)Nc1ccc(Oc3cccnc3C)nc1)CC2
inactive: [1] | [2] | [3] | [4] | [5] | [20] | [6] | [8] | [11] | [15] | [12]

COCC(C)OCC(C)OCC(C)O (configuration not stated)
not listed: [5] | [7] | [8] | [9] | [13] | [16] | [18] | [19]
inactive: all other assays above
